{"source": "PubChem BioAssay AID777", "about": "(Sanford-Burnham Center for Chemical Genomics, 2007)", "note": "Out of some 96,000 compounds screened, about 19,000 (20%) were called active.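 Rule for the calls: active = blocking of liver enzyme CYP2C9 beyond about 50% at 5 µM (limit read from the data); inactive = the rest.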 A selection follows."}
{"biological_target": "Cytochrome P450 2C9 (Homo sapiens) (UniProt P11712)", "sequence (P11712 whole entry, looked up)": "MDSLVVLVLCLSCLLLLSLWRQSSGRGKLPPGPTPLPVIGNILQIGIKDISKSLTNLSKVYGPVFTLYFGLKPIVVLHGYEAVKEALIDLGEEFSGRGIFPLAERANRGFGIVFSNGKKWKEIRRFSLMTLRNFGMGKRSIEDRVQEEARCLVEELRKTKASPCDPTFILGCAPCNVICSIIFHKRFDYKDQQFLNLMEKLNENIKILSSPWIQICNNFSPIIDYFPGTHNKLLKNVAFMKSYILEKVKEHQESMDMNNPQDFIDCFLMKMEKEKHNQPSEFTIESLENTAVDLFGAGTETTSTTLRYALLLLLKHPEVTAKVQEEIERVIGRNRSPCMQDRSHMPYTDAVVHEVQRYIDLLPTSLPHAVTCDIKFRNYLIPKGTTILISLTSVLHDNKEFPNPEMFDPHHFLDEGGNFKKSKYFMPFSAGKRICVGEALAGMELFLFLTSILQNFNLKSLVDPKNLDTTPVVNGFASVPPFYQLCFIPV", "experiment": "blockers of cytochrome P450 2C9 activity – biochemical, luminescence, ADME assay, primary screen (AID 777)", "details": "CYP2C9 Supersomes, luciferin-H conversion, at 5 µM, stronger effect = higher value"}
{"smiles": "CCCCc1nnc(NC(=O)CSc2nc(C)cc(=O)[nH]2)s1", "inhibition": "14% (inactive)"}
{"smiles": "O=C(c1ccc(=O)[nH]c1)N(Cc1ccco1)C1(C(=O)NC2CCCCC2)CCCCC1", "inhibition": "-8.6% (inactive)"}
{"smiles": "Cc1nc(NC(=O)CN(C)S(=O)(=O)c2ccc(Cl)cc2)sc1C", "inhibition": "61.3% (active)"}
{"smiles": "Cc1ccccc1S(=O)(=O)Cc1ccc(C(=O)NCCN2CCCCC2C)o1", "note": "(centres undefined)", "inhibition": "11.1% (inactive)"}
{"smiles": "CCCCOc1ccc(-c2nnc(-c3ccco3)o2)cc1", "inhibition": "19.4% (inactive)"}
{"smiles": "Cc1cc(N/C=C\\C(=O)c2ccc(Cl)c(Cl)c2)no1", "inhibition": "7.8% (inactive)"}
{"smiles": "Cc1ccc(CCn2c3c(c4ccccc42)CN(C)CC3)cn1", "inhibition": "-27.5% (inactive)"}
{"smiles": "O=C(CN(Cc1ccccc1)C(=O)c1ccc2c(c1)OCCO2)NCc1ccc2c(c1)OCO2", "inhibition": "50.2% (active)"}
{"smiles": "CCOC(=O)c1[nH]c2ccc(C)cc2c1N=C(C)N(C)C", "inhibition": "-7.9% (inactive)"}
{"smiles": "O=C(Nc1nccs1)C1CCN(S(=O)(=O)c2ccc(Cl)c(C(F)(F)F)c2)CC1", "inhibition": "-45.5% (inactive)"}
{"smiles": "CN1CCN(c2ccc([N+](=O)[O-])c(Sc3nc4ccccc4[nH]3)c2)CC1", "inhibition": "52.2% (active)"}
{"smiles": "Cc1nc(NC2=NC(C(=O)Nc3ccc(Cl)cc3)CC(=O)N2)nc2ccccc12", "note": "(centres undefined)", "inhibition": "1.6% (inactive)"}
{"smiles": "COC(=O)C1C(=O)c2c([nH]c(C(=O)OCCSC)c2C)CC1C", "note": "(centres undefined)", "inhibition": "32.8% (inactive)"}
{"smiles": "Cc1ccc(S(=O)(=O)N2C3C=CC(C3)C2C(=O)O)cc1", "note": "(centres undefined)", "inhibition": "-4.8% (inactive)"}
{"smiles": "CC(C)(C)C(=O)CCN1C(=O)C2(OCCO2)c2ccccc21", "inhibition": "7.8% (inactive)"}
{"smiles": "CCCOC(=O)Nc1ccccc1C(N)=O", "inhibition": "-7.2% (inactive)"}
{"smiles": "CCCn1c(C)cc(C(=O)COC(=O)c2c(C)nn(-c3ccccc3)c2C)c1C", "inhibition": "-31.1% (inactive)"}
{"smiles": "Cc1cc(C(F)(F)F)nn1CC(=O)N1CCCC1", "inhibition": "1% (inactive)"}
{"smiles": "COCCCNC(=O)CCc1nc2cccnc2n1Cc1ccc(OC)cc1", "inhibition": "-1.2% (inactive)"}
{"smiles": "CCCCNC(=O)CSc1nnc(-c2ccco2)n1C", "inhibition": "44.2% (inactive)"}
{"smiles": "COc1ccc(-c2cc(C(F)(F)F)n3nc(C(=O)N4CCOCC4)c(Cl)c3n2)cc1", "inhibition": "0.7% (inactive)"}
{"smiles": "CC1(C)CC(CCC(=O)Nc2ccccc2Cl)C(=O)O1", "note": "(centres undefined)", "inhibition": "-35.4% (inactive)"}
{"smiles": "O=C1/C(=C\\Nc2ccccc2)CCN1c1ncccn1", "inhibition": "3.1% (inactive)"}
{"smiles": "COc1ccc(C2N=C(N)N=C(N)N2c2ccccc2)cc1OC", "note": "(centres undefined)", "inhibition": "-7% (inactive)"}
{"smiles": "COc1ccc(N2C(=O)CN=C2Nc2cccc(C)c2C)cc1OC", "inhibition": "10.9% (inactive)"}
{"smiles": "COc1ccc(S(=O)(=O)Nc2ccc3oc(C)c(C(C)=O)c3c2)cc1", "inhibition": "67.2% (active)"}
{"smiles": "N#Cc1ccsc1NC(=O)CN1CCCCC1", "inhibition": "-15.3% (inactive)"}
{"smiles": "CCOc1ccccc1C(=O)NCCCn1ccnc1", "inhibition": "65.1% (active)"}
{"smiles": "COC(=O)[C@H](Cc1ccccc1)NC(=O)Nc1ccc(S(N)(=O)=O)cc1", "inhibition": "1.6% (inactive)"}
{"smiles": "CCC1(CC)NC(=O)N(CC(=O)OCC(=O)Nc2ccc(C(F)(F)F)cc2)C1=O", "inhibition": "-10.3% (inactive)"}
{"smiles": "O=C(C1CCN(S(=O)(=O)c2cnc[nH]2)CC1)N1CCN(Cc2ccc3c(c2)OCO3)CC1", "inhibition": "9.3% (inactive)"}
{"smiles": "Cc1ccccc1OCC(=O)Nc1ccc(N2CCN(C(=O)C(C)C)CC2)c(Cl)c1", "inhibition": "68.8% (active)"}
{"smiles": "O=C(COC(=O)c1ccccc1SCC(=O)NC1CCCCC1)NC1CCCCC1", "inhibition": "12.1% (inactive)"}
{"smiles": "S=c1[nH]nc2c3c4c(sc3ncn12)CCCC4", "inhibition": "20.5% (inactive)"}
{"smiles": "CCN(CC)CCN1C(=O)C(=O)/C(=C(/O)c2ccccc2)C1c1ccccc1F", "note": "(centres undefined)", "inhibition": "-5.9% (inactive)"}
{"smiles": "Cc1[nH][nH]c(=O)c1N=Nc1ccccc1", "inhibition": "25.4% (inactive)"}
{"smiles": "Cc1onc(-c2ccccc2)c1C(=O)N1CCOCC1", "inhibition": "-1.3% (inactive)"}
{"smiles": "Cc1ccc(C2CC(c3cccc(Br)c3)n3nc(N)nc3N2)cc1", "note": "(centres undefined)", "inhibition": "5.1% (inactive)"}
{"smiles": "CC12CCC(C(=O)N(CCC#N)CCC#N)(CC1=O)C2(C)C", "note": "(centres undefined)", "inhibition": "-10.7% (inactive)"}
{"smiles": "O=S(=O)(O)CCN1CCOCC1", "inhibition": "1.4% (inactive)"}
{"smiles": "CCC(=O)Nc1ccc(S(=O)(=O)NCC2CCCO2)cc1", "note": "(centres undefined)", "inhibition": "-1.7% (inactive)"}
{"smiles": "COC(=O)c1c(NC(=O)CSc2nncs2)sc2c1CCCCC2", "inhibition": "91.9% (active)"}
{"smiles": "CC(=O)N1CCN(c2cccc(C)c2C)CC1", "inhibition": "-8.6% (inactive)"}
{"smiles": "Cc1cccc(N2C(=O)SC(N(CC(=O)O)c3cccc(C)c3)C2=O)c1", "note": "(centres undefined)", "inhibition": "30.8% (inactive)"}
{"smiles": "CCN(CC)Cc1cc(C(C)=O)ccc1O", "inhibition": "-7.4% (inactive)"}
{"smiles": "C=CCn1c(SCCOc2ccc(OC)cc2)nnc1C(NC(=O)c1ccc(OC)cc1)C(C)C", "note": "(centres undefined)", "inhibition": "58.8% (active)"}
{"smiles": "CN(C)S(=O)(=O)c1ccc(NC(=O)COC(=O)c2n[nH]c3ccccc23)cc1", "inhibition": "13.8% (inactive)"}
{"smiles": "CN(C(=O)CC(NC(=O)c1ccccc1)(c1ccccc1)c1ccccc1)c1ccccc1", "inhibition": "21.9% (inactive)"}
{"smiles": "N#CCSc1nc2ccccc2c(=O)n1-c1ccccc1", "inhibition": "30.4% (inactive)"}
{"smiles": "Nc1nnc(SCCN2C(=O)c3ccccc3S2(=O)=O)s1", "inhibition": "-0.2% (inactive)"}
{"smiles": "CCOc1ccc(/C(O)=C2/C(=O)C(=O)N(Cc3cccnc3)C2c2ccc(N(C)C)cc2)c(C)c1", "note": "(centres undefined)", "inhibition": "20.8% (inactive)"}
{"smiles": "Cc1cc(=O)n(C)c(=O)n1CCCNc1ccccc1", "inhibition": "11.2% (inactive)"}
{"smiles": "O=C(c1ccc(Cl)cc1)c1ccc(OCC(O)CN2CCCCC2)cc1", "note": "(centres undefined)", "inhibition": "7.1% (inactive)"}
{"smiles": "CCOC(=O)Cn1c(CN(Cc2ccccc2)Cc2ccccc2)nc2c1c(=O)[nH]c(=O)n2C", "inhibition": "48.8% (inactive)"}
{"smiles": "O=C1CCCc2c1[nH]c1ccc(Br)cc21", "inhibition": "19.2% (inactive)"}
{"smiles": "Cc1cc(-c2ccccc2)nc(N2CCC(C(=O)NC34CC5CC(CC(C5)C3)C4)CC2)n1", "inhibition": "11.4% (inactive)"}
{"smiles": "O=C(C(c1ccccc1)c1ccccc1)N1CCN(CC(O)COc2ccccc2)CC1", "note": "(centres undefined)", "inhibition": "65.6% (active)"}
{"smiles": "COCCn1nnnc1CN1CCC(NC(=O)Nc2cccc(OC)c2)CC1", "inhibition": "-12.7% (inactive)"}
{"smiles": "CCSC1(SCC)N=C(N)C2(C#N)C(c3ccccc3)NC(C)=CC12C#N", "note": "(centres undefined)", "inhibition": "6.1% (inactive)"}
{"smiles": "CC1CN(c2cc(=O)n(Cc3ccc(F)cc3)c(=O)[nH]2)CC(C)O1", "note": "(centres undefined)", "inhibition": "-11% (inactive)"}
{"smiles": "CCC1(C)Cc2c(sc3[nH]c(=S)n(Cc4ccccc4)c(=O)c23)CO1", "note": "(centres undefined)", "inhibition": "34.5% (inactive)"}
{"smiles": "COc1ccc(C(=O)CN(C(=O)c2ccc(Cl)cc2)N2C(=O)c3ccccc3C2=O)cc1", "inhibition": "49.5% (inactive)"}
{"smiles": "Cc1nc2cc(S(=O)(=O)C(F)(F)F)ccc2s1", "inhibition": "1.9% (inactive)"}
{"smiles": "O=S(=O)(CCc1nc2ccccc2o1)c1ccc(Cl)cc1", "inhibition": "-2.3% (inactive)"}
{"smiles": "CCOc1ccc(NCCC(=O)c2ccc3c(c2)OCO3)cc1", "inhibition": "63.8% (active)"}
{"smiles": "CCC(=O)c1ccc(OCC(O)CN2CCN(c3cccc(C(F)(F)F)c3)CC2)cc1", "note": "(centres undefined)", "inhibition": "22% (inactive)"}
{"smiles": "CN(CCCC(=O)Nc1nccs1)S(=O)(=O)c1ccc(Cl)cc1", "inhibition": "38.4% (inactive)"}
{"smiles": "O=C(Nc1cccc(C(=O)N2CCCC2)c1)c1ccccc1", "inhibition": "31.3% (inactive)"}
{"smiles": "Cc1ccc(C(=O)c2c(NC(=O)c3ccncc3)sc3c2CCCC3)cc1", "inhibition": "67.8% (active)"}
{"smiles": "O=C(O)C1CCN(S(=O)(=O)N2CCOCC2)CC1", "inhibition": "3.6% (inactive)"}
{"smiles": "O=C1Nc2ccccc2C12Nc1ccccc1S2", "note": "(centres undefined)", "inhibition": "37.5% (inactive)"}
{"smiles": "C=CCn1c(Oc2ccc(C(=O)OC)cc2)nc2c1c(=O)n(C)c(=O)n2C", "inhibition": "8.4% (inactive)"}
{"smiles": "Cc1nn(CC(=O)Nc2ccc3c(c2)nc(CN2CCCCC2)n3C)c(=O)c2ccccc12", "inhibition": "16.1% (inactive)"}
{"smiles": "CCOC(=O)c1nnn(-c2nonc2-n2cccc2)c1CN1CCC(C(=O)OCC)CC1", "inhibition": "94.8% (active)"}
{"smiles": "COc1ccc(-c2oc(/N=C/N3CCCC3)c(C#N)c2-c2ccc(OC)cc2)cc1", "inhibition": "96.9% (active)"}
{"smiles": "Cc1nonc1NC(=O)c1ccccc1Br", "inhibition": "-27.2% (inactive)"}
{"smiles": "CCOC(=O)C1CCN(C(=O)COc2cc(C)c(Br)c(C)c2)CC1", "inhibition": "15.8% (inactive)"}
{"smiles": "Cc1nc(-c2ccccc2)sc1-c1nc(-c2ccccc2)ncc1S(=O)(=O)c1ccccc1", "inhibition": "37.8% (inactive)"}
{"smiles": "Cc1cc2cc(CNC(=O)c3cccs3)ccc2[nH]1", "inhibition": "60.2% (active)"}
{"smiles": "Cc1ccc(CNC(=O)C2CCCN2C(=O)NCc2ccccc2)cc1", "note": "(centres undefined)", "inhibition": "-10% (inactive)"}
{"smiles": "Cc1ccc2nc(/C(C#N)=C\\c3ccc(OC(=O)c4cccs4)cc3)[nH]c2c1", "inhibition": "81.3% (active)"}
{"smiles": "O=C(Nc1ccncc1)c1c(F)cccc1F", "inhibition": "40.2% (inactive)"}
{"smiles": "O=C(CSc1nnc(-c2cccs2)n1-c1ccccc1)NCc1ccco1", "inhibition": "70.7% (active)"}
{"smiles": "CCCCn1c(SCC(=O)NCC2CCCO2)nc2ccc(N3CCOCC3)cc2c1=O", "note": "(centres undefined)", "inhibition": "74.1% (active)"}
{"smiles": "CSc1nnc2c(n1)OC(c1cn(C)c3ccccc13)N(C(C)=O)c1ccccc1-2", "note": "(centres undefined)", "inhibition": "1.6% (inactive)"}
{"smiles": "O=C(NCc1cccs1)C1CCN(S(=O)(=O)c2ccc3c(c2)OCCO3)CC1", "inhibition": "-174% (inactive)"}
{"smiles": "O/N=C(\\c1ccc2c(c1)OCCO2)C1CCCCC1", "inhibition": "35.2% (inactive)"}
{"smiles": "CSc1ncccc1C(=O)OCC(=O)N1CCOCC1", "inhibition": "-8% (inactive)"}
{"smiles": "O=C(NCc1ccccn1)c1c(O)c2c([nH]c1=O)CCCC2", "inhibition": "15% (inactive)"}
{"smiles": "OCCN(Cc1ccccc1)Cc1ccc(Cl)cc1", "inhibition": "87.6% (active)"}
{"smiles": "CCOC(=O)c1nnn(-c2nc(OC)nc(N(C)C)n2)c1-c1ccccc1", "inhibition": "6.1% (inactive)"}
{"smiles": "O=C(O)CC(Cn1cnnn1)c1ccccc1", "note": "(centres undefined)", "inhibition": "-8.1% (inactive)"}
{"smiles": "COc1cc(/C=N/Nc2nn3cnnc3c3ccccc23)cc(OC)c1OC", "inhibition": "25.9% (inactive)"}
{"smiles": "Cc1cccc(-n2c(O)c(C=Nc3ccccc3N)c(=O)[nH]c2=O)c1", "inhibition": "0.2% (inactive)"}
{"smiles": "COc1ccccc1NC1=NC2(CCCC2)N=C(N)N1", "inhibition": "-4% (inactive)"}
{"smiles": "FC(F)(F)c1cnc(Oc2ccccc2-c2nnc(-c3ccc(Cl)cc3)o2)c(Cl)c1", "inhibition": "81.1% (active)"}
{"smiles": "COc1ccc(-c2nnco2)cc1OC", "inhibition": "-14.9% (inactive)"}
{"smiles": "Cc1nn(-c2ccccc2)c2[nH]c(C(F)(F)F)cc(=O)c12", "inhibition": "46.9% (inactive)"}
{"smiles": "Cc1nc2c(c(=O)n1Cc1ccco1)c1nc3ccccc3nc1n2Cc1ccccc1", "inhibition": "61.7% (active)"}
